# Reference: PubChem BioAssay AID1159580 (chemical genetic matrix, 2015)
# In all, about 5,500 compounds went through this assay and about 2,000 (36%) were called active. About 18% were inconclusive and are not listed. This is one part of the list. Values without a mark were called inactive. Rule as the data show it: active = normalized growth mostly below about 0.91 (no sharp cut-off); inconclusive = no clear call, values can overlap the other calls; inactive = mostly above about 0.92.
# Experiment: chemical genetic growth profiling, strain panel (AID 1159580);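 also: tested at 20 µM; growth read once vehicle control cultures reached saturation at 30 °C; 1 = growth at the plate median or of vehicle wells; lower values mean less growth of the strain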
# Conditions: S. cerevisiae deletion strains, growth OD
smiles,measurement,setting,value
O=C(c1ccccc1)c1cc2c(cc1Br)OCCO2,normalized growth,"locus YAL013W, strain DEP1, hits give low values",0.908 (active)
same,normalized growth,"locus YBR229C, strain ROT2, hits give low values",0.953
same,normalized growth,"locus YDL101C, strain DUN1, hits give low values",0.897 (active)
same,normalized growth,"locus YDL134C, strain PPH21, hits give low values",0.942
same,normalized growth,"locus YDR150W, strain NUM1, hits give low values",0.927
same,normalized growth,"locus YEL061C, strain CIN8, hits give low values",0.904 (active)
same,normalized growth,"locus YGR078C, strain PAC10, hits give low values",0.922 (active)
same,normalized growth,"locus YHR030C, strain SLT2, hits give low values",0.304 (active)
same,normalized growth,"locus YHR087W, strain rtc3, hits give low values",0.989
same,normalized growth,"locus YJR043C, strain POL32, hits give low values",0.906 (active)
same,normalized growth,"locus YJR075W, strain HOC1, hits give low values",0.93
same,normalized growth,"locus YKL190W, strain CNB1, hits give low values",0.845 (active)
same,normalized growth,"locus YLR039C, strain RIC1, hits give low values",0.486 (active)
same,normalized growth,"locus YLR058C, strain SHM2 (second series), hits give low values",0.956
same,normalized growth,"locus YLR085C, strain ARP6, hits give low values",0.419 (active)
same,normalized growth,"locus YLR262C, strain YPT6, hits give low values",0.524 (active)
same,normalized growth,"locus YML094W, strain GIM5, hits give low values",0.852 (active)
same,normalized growth,"locus YMR219W, strain ESC1, hits give low values",0.952
same,normalized growth,"locus YMR263W, strain SAP30, hits give low values",0.921
same,normalized growth,"locus YNL153C, strain GIM3, hits give low values",0.91 (active)
same,normalized growth,"locus YNL298W, strain CLA4 (second series), hits give low values",0.7 (active)
same,normalized growth,"locus YNL322C, strain KRE1, hits give low values",0.955
same,normalized growth,"locus YNR030W, strain Alg12, hits give low values",0.811 (active)
same,normalized growth,"locus YPL055C, strain LGE1, hits give low values",0.845
same,normalized growth,"locus YPL241C, strain CIN2, hits give low values",0.823 (active)
same,normalized growth,"locus YPR135W, strain CTF4, hits give low values",0.445 (active)
